HT1080 IDH1KD tx – HT-1080 IDH1 knockdown cell toxicity (counter line). HT-1080 IDH1 knockdown viability, ATP luminescence, 48 h. 360,000 compounds, 2% hits. Potency, µM (doses to about 46.1 µM), for the others: top-dose activity, negative = toxicity, hits mostly cytotoxic. AID 686971;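 further: potency means the concentration at half of the fitted maximal effect; 0% = DMSO wells and -100% = cell-free medium wells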
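CellTiter-Glo luminescence after 48 h compound exposure at 37 degrees C of IDH1-knockdown HT-1080 cells in 5% FBS RPMI. %Activity scaled between DMSO wells and cell-free media wells, with curves fitted and assigned curve classes.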
IL-1B inflam inh – inhibitors of inflammasome signaling (IL-1 beta secretion); THP-1 LPS/ATP IL-1B secretion, AlphaLISA, 16 h; hits give low values; activity change, % at 57.5 µM; 360,000 compounds, 4.7% hits; AID 743279; in the data active means activity change below about -50%; inconclusive means mostly about -30% to -49%
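THP-1 cells pretreated 1 hr with compounds (up to 57.5 uM final), then stimulated with LPS (250 ng/mL final) plus ATP (1.25 mM final); secreted IL-1B measured by AlphaLISA after 16 hr, decreased signal indicating inhibition.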
uPA surface inh – blocks generation of uPA at the cell surface | cell surface uPA generation assay, qHTS | Potency, µM (titrated, usually from 38.3 µM), inactives show top-dose activity change, negative = inhibition, hits mostly inhibitors | 330,000 compounds, 0.31% hits | AID 540303; active means well fitted inhibition curve with a large enough effect; inconclusive means small, poorly fitted or top-dose-only effect; inactive means no such curve, though single readings can be large or run the other way; tested in mouse RAW 264.7 cells; further: potency means the concentration at half of the fitted maximal effect; nearly all actives have a fitted effect of over 55% in size
DT40 TDP1 CPT – DT40-hTDP1 cell growth loss with CPT. AID 686979. Potency, µM (doses to about 46.2 µM), for the others: at the top dose activity change, negative = growth inhibition, hits mostly inhibitors. chicken DT40 Tdp1-/-;hTDP1 cells + 20 nM CPT, ATP luminescence, 48 h. 420,000 compounds, 12% hits; further: potency means the concentration at half of the fitted maximal effect; nearly all actives have a fitted effect of over 55% in size
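Chicken DT40 Tdp1-/- cells complemented with human TDP1, 400 cells/well, exposed to compounds plus 20 nM camptothecin for at least 48 h at 37 C; viability read as ATP content by CellTiter-Glo luminescence.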
DT40 TDP1 no CPT – qHTS for Inhibitors of human tyrosyl-DNA phosphodiesterase 1 (TDP1): qHTS in cells in absence of CPT; DT40 Tdp1-/- hTDP1 cells, no CPT, ATP luminescence, 48 h; Potency, µM (titrated, usually from 46.2 µM), for inactives: at the highest dose activity change, negative = growth inhibition, most hits filed as inhibitors; 420,000 compounds, 15% hits; AID 686978, 2013; further: potency means the concentration at half of the fitted maximal effect; nearly all actives have a fitted effect of over 55% in size
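Luminescent ATP content (CellTiter-Glo) served as the growth readout. Knockout chicken DT40 cells expressing human TDP1 were exposed to compounds without camptothecin for a minimum 48 hr at 37 °C.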
HT1080NT lethal – kills 2HG-producing HT-1080-NT fibrosarcoma cells. HT-1080-NT fibrosarcoma viability, CellTiter-Glo ATP luminescence, 48 h. Potency, µM (highest dose often 46.1 µM), for inactives: at the highest dose activity, negative = less viability, most hits filed as cytotoxic. 360,000 compounds, 1.6% hits. AID 686970;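 further: NT is the 2HG producing partner of a matched IDH1 knockdown line; potency means the concentration at half of the fitted maximal effect; 0% = DMSO-treated cells and -100% = media-only wells without cells; nearly all actives have a fitted effect of over 55% in size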
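Toxicity toward the 2HG-producing NT line was scored as %Activity, normalised to DMSO and no-cell wells, from CellTiter-Glo luminescence after 48 hours' treatment.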
Starred values were filed as active, the others as inactive; ? = inconclusive; . = no result shown. In the library only some 19% were active in any assay of this set; here they are far more common. Unless noted, the call rests on the fitted dose curve; in most records, active means well fitted curve in the direction sought with a large enough effect; inconclusive means small, poorly fitted or top-dose-only effect, or another doubt; inactive means no such curve, though single readings can be large; an effect the other way counts as inactive or inconclusive. Unless noted, on the % scale 0 is the no-effect control and ±100 the full control effect.

SMILES	HT1080 IDH1KD tx	IL-1B inflam inh	uPA surface inh	DT40 TDP1 CPT	DT40 TDP1 no CPT	HT1080NT lethal
O=C(Nc1ccc(S(=O)(=O)N2CCCCC2)cc1)c1ccc(CN2CCOCC2)cc1	.	-29.6	-23.2%	18.4µM*	23.1µM*	.
O=C1/C(=C\c2cccc(O)c2O)SC(=S)N1Cc1ccccc1	?	-97.6*	-10.4%	?	23.1µM*	?
CCC(c1nc2ccccc2[nH]1)n1c(=O)c(-c2ccccc2)nc2ccccc21 (configuration not stated)	0.0%	-21.0	.	?	?	?
Cc1cc(OCC(=O)N(C)Cc2ccccc2)ccc1Cl	-15.0%	-9.2	4.0%	-8.8%	?	-12.1%
COc1cc(C(=O)NCC(c2cccs2)N2CCOCC2)ccc1OCc1ccc(Cl)cc1 (configuration not stated)	?	?	.	6.51µM*	3.66µM*	-29.5%
COC(=O)C(CC(=O)c1ccc(Br)cc1)n1ccnc1 (configuration not stated)	.	.	.	1.41µM*	1.26µM*	.
COC(=O)c1ccc(C(=O)Nc2ccc3nc(-c4cccnc4)[nH]c3c2)cc1	20.0%	-16.4	6.7%	-15.9%	5.17µM*	19.8%
COCCCNC(=O)Cn1c(=O)n(-c2ccc(C)cc2)c(=O)c2c1c1cc(C)ccc1n2C	.	.	.	-28.2%	?	.
Cc1cc(C)cc(N2CCn3c2nc2c3c(=O)n(Cc3c(F)cccc3Cl)c(=O)n2C)c1	.	.	.	14.4%	3.7%	.
CN(c1cccc(NC(=O)CCSc2ccccc2)c1)S(C)(=O)=O	16.9%	24.2	5.3%	-22.1%	-27.2%	0.1%
COc1ccc(C(=O)CSC(=S)N2CCCCC2)cc1	8.2%	-4.9	.	?	?	13.1%
NNC(=O)c1nc(-c2ccccc2)n2c1CCCCC2	-0.2%	0.0	4.0%	-2.4%	-4.6%	1.2%
CN(C)S(=O)(=O)c1cccc(NC(=S)NNC(=O)c2cc3ccccc3cc2O)c1	?	95.2	7.6%	?	?	?
COc1ccc(-n2c(O)c(/C=N/Nc3nc(C)cc(C)n3)c3ccccc3c2=O)cc1OC	?	67.2	-5.1%	?	?	?
Cc1c(N2CCCC2)cc2c(c1NC(=O)c1ccccc1Cl)C(C)(C)CC2(C)C	-23.7%	-14.8	-1.8%	?	14.6µM*	-18.3%
CC(C)NC(=O)C1C(c2ccc(C(F)(F)F)cc2)=Nc2ccccc2N1C(=O)c1cccc(C(F)(F)F)c1 (configuration not stated)	-0.1%	37.4	.	?	?	-0.3%
COc1ccc2[nH]cc(C(=O)NCCc3ccccc3)c(=O)c2c1	-0.4%	-9.3	0.3%	-26.3%	18.4µM*	-6.4%
CC(=O)N1CCCc2cc(S(=O)(=O)N3CCN(c4ccc(F)cc4)CC3)ccc21	.	.	.	23.1µM*	16.4µM*	.
CCOc1cc(/C=N/NC(=O)c2nn(C)cc2Br)ccc1OCc1ccccc1Cl	-12.9%	-15.8	-6.3%	20.6µM*	16.4µM*	-18.0%
CC(=O)OC(COC1C[C@@H]2CC[C@@]1(C)C2(C)C)C[N+]1(C)CCCCC1 (some centres not stated)	-8.1%	-14.0	2.3%	?	18.4µM*	-1.6%
COc1cc(CN(C(=O)c2ccco2)C2CCS(=O)(=O)C2)cc(OC)c1OC (configuration not stated)	14.2%	-6.5	5.5%	-1.6%	24.7%	-0.7%
Cc1nc2cc(C(=O)OCC(=O)NC3CCS(=O)(=O)C3)ccc2n1-c1ccccc1 (configuration not stated)	17.2%	-8.4	-6.4%	-1.6%	-13.3%	17.6%
C=CCNc1nc(NCc2ccco2)nc(OCC)n1	3.2%	-11.3	-4.0%	20.6µM*	?	2.3%
Cc1c(Cl)cccc1NC(=O)c1cc(-c2cccs2)on1	.	.	.	?	-27.7%	.
CC(=O)Nc1ccc(-c2ccnc3c2CC(C)(C(=O)Nc2ccc(Cl)cc2)O3)cc1 (configuration not stated)	?	-53.1*	.	?	-24.1%	?

Screens as filed in PubChem BioAssay.
